Experimental data taken from PubChem BioAssay (NCATS).
Records with an inconclusive call do not appear. The source made the active and inactive calls. Unless noted, calls come from the whole dose curve; as a rule, active = well fitted curve in either direction with a large enough effect (not every such curve was filed as active); inconclusive = small, poorly fitted or top-dose-only effect, or another doubt; inactive = flat fitted curve, though single readings scatter.

What was measured:
[1] = biological target: Lysosomal acid glucosylceramidase (Homo sapiens) (UniProt P04062); experiment: Glucocerebrosidase-p2 (AID 348; in the data active = potency below about 10 µM; note: potency is the fitted concentration of half-maximal effect); conditions: purified GBA, blue fluorogenic substrate, 40 min
Chain of Lysosomal acid glucosylceramidase (Homo sapiens) (P04062 whole entry, looked up): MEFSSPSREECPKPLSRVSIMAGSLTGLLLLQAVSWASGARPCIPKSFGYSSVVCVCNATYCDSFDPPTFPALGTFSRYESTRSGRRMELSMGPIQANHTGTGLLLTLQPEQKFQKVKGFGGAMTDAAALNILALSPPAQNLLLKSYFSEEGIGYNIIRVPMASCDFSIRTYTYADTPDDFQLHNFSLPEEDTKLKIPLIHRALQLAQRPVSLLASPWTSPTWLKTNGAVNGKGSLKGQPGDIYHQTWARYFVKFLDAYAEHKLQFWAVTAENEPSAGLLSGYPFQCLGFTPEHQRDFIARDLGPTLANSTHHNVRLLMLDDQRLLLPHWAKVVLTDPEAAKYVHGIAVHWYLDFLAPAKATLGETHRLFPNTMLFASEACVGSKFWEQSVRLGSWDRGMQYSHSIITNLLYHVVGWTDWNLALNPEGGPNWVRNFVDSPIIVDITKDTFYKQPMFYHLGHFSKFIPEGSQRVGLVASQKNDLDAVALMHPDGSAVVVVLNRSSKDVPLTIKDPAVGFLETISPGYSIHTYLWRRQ
Outline: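 Compounds titrated from 0.6 nM upwards against 0.2 nM enzyme in pH 5.9 citric acid/KH2PO4, taurocholate, tween-20; blue fluorogenic substrate 80 uM, 40 min room temperature, stopped and read Ex 365/Em 440 for AC50.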

[2] = AP1 Signaling Pathway (AID 357); conditions: ME-180 AP-1-bla reporter, EGF-induced, beta-lactamase ratio, 5 h; at 7.69 µM (top of the series) unless noted;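 note: ME-180 reporter cells stimulated with EGF at its EC50 level; % is set by controls: 0 for no effect and ±100 for the full control effect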
Outline: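 In this screen, ME-180 cells in Opti-MEM with 0.5% dialyzed FBS received EC50 EGF and compound titrations for 5 h. AP-1 reporter beta-lactamase was detected via CCF4 ratio, giving AC50 for positive and negative modulators.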

[3] = NFAT Signaling Pathway (AID 444); conditions: Jurkat NFAT-bla M1, carbachol, beta-lactamase ratio, 5 h; at 7.69 µM (top of the series) unless noted;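 note: carbachol stimulus at about its EC50 of 1 µM final; % is set by controls: 0 for no effect and ±100 for the full control effect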
Outline: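 Jurkat cells with NFAT-driven β-lactamase reporter and co-expressed M1 receptor, stimulated with carbachol (final 1 uM, ~EC50), compound titration, 5 h at 37 °C. CCF4 loaded 1 h at RT; 460/530 nm ratio gave %activity and AC50.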

[4] = Stat Signaling Pathway (AID 446); conditions: ME-180 SIE beta-lactamase reporter, IL-6 stimulated, 5 h; at 7.69 µM (top of the series) unless noted;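 note: ME-180 cervical cancer cells given 40 pM IL-6 alongside compound; SIE-controlled beta-lactamase reporter measured as 460/530 nm FRET emission ratio; % is set by controls: 0 for no effect and ±100 for the full control effect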
Outline: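 ME-180 SIE-bla cells; overnight plating; cpd + IL-6 40 pM, 5 h, 37 C; LiveBLAzer 2.5 h RT; 460/530 nm emission ratio. Normalized to 300 pM IL-6 and 125 nM JAK inhibitor controls.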

[5] = biological target: Glucocorticoid receptor (Homo sapiens) (UniProt P04150); experiment: GR-GFP Redistribution (AID 450;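 active = compounds whose dose series gives a full or clear partial fitted curve of increased nuclear translocation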; note: potency is the fitted concentration of half-maximal effect); conditions: U2OS GR-GFP nuclear translocation, laser cytometry, 2 h
Chain of Glucocorticoid receptor (Homo sapiens) (P04150 whole entry, looked up, the tested form may be a part): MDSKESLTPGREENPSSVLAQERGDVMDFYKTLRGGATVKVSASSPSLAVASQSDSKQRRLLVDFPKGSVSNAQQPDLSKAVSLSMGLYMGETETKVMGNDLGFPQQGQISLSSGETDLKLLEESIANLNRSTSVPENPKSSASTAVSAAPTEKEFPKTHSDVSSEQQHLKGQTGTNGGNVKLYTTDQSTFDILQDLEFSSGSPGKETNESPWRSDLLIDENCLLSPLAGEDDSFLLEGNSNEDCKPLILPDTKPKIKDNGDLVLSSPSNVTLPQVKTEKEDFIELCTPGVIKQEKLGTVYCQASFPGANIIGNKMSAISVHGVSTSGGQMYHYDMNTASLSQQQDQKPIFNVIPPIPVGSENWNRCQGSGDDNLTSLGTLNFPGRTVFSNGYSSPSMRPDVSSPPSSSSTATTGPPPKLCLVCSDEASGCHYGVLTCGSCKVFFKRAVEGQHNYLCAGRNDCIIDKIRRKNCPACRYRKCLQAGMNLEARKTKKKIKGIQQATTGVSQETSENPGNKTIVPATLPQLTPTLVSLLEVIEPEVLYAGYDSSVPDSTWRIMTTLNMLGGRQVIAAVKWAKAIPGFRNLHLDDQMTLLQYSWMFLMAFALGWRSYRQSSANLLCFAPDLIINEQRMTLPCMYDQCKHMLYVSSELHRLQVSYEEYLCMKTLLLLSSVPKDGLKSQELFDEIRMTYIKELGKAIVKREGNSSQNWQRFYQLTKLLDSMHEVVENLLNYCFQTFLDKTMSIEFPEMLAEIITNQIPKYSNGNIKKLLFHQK

[6] = biological target: Glucocorticoid receptor (Homo sapiens) (UniProt P04150); experiment: GR-EFC Redistribution (AID 451; calls by dose curve; note: potency is the fitted concentration of half-maximal effect); conditions: CHO-K1 GR-EFC translocation, beta-gal luminescence, 2 h
Outline: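 CHO-K1 cells expressing nuclear EA and GR-ED fragments of b-gal; compounds titrated up to 46 uM final, 2 h at 37 C. GR nuclear translocation read as complemented b-gal luminescence after 1 h RT detection.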

[7] = biological target: Mitogen-activated protein kinase 10 (Mus musculus) (UniProt Q61831); experiment: JNK3 AlphaScreen Assay (AID 530); conditions: JNK3 lysate, c-Jun phosphorylation; series mostly up to 11.4 µM;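 note: kinase came from lysate of stimulated human HepG2 cells; signal reports phosphorylation of biotinylated GST-cJun 1-79 at Ser73 with 10 µM ATP; % is set by controls: 0 for no effect and ±100 for the full control effect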
Outline: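 Pre-activated (IL-1β/TNFα) JNK3 in HepG2 lysates phosphorylates biotin-GST-cJun(1-79), 10 uM ATP; anti-phospho-cJun(Ser73) AlphaScreen read at room temperature, pH 7.6 Tris buffer. Compounds pre-incubated 15 min as titrations.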

[8] = biological target: 3',5'-cyclic-AMP phosphodiesterase 4B (Homo sapiens) (UniProt Q07343); experiment: qHTS Assay for Inhibitors of PDE-IV (AID 607; active = well fitted activation curve with a large enough effect in the main read-out, with a control signal flat, not every such curve was filed as active; note: % of control where 0% means no effect); conditions: HEK293 ACTOne CNG channel cells, membrane potential fluorescence; series mostly up to 22.9 µM
Chain of 3',5'-cyclic-AMP phosphodiesterase 4B (Homo sapiens) (Q07343 whole entry, looked up): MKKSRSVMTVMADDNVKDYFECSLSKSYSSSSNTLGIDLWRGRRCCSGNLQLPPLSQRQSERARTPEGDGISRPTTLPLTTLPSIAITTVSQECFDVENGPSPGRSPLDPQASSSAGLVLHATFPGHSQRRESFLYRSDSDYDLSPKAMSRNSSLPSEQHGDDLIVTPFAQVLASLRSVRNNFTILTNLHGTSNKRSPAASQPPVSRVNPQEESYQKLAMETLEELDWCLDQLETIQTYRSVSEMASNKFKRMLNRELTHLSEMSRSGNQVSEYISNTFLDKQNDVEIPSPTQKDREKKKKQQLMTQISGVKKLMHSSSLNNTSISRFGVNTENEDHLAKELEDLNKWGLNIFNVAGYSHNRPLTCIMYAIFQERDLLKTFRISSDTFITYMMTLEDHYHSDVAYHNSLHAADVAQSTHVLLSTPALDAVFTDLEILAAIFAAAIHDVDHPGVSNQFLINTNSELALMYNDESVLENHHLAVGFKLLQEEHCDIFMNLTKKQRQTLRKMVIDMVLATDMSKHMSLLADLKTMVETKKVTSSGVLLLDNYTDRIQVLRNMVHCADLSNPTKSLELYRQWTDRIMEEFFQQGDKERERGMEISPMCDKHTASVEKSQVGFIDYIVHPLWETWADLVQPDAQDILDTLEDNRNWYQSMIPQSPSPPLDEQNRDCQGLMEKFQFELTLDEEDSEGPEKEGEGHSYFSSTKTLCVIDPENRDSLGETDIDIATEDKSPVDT
Outline: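 ACTOne HEK293 cells carry a modified cAMP-gated CNG channel and express endogenous PDE4; plated 1000 cells/well, compounds up to 22.9 uM final. Membrane-potential dye fluorescence (ex 535/em 590) was read; parental cells received 10 uM forskolin + 100 uM RO 20-1724.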

[9] = biological target: Cytochrome P450 2C19 (Homo sapiens) (UniProt P33261); experiment: qHTS Assay for Inhibitors and Substrates of Cytochrome P450 2C19 (AID 899; active = well fitted curve in the direction sought with a large enough effect; an effect the other way counts as inactive or inconclusive; note: nearly all actives have a fitted effect of over 60% in size; note: potency is the fitted concentration of half-maximal effect); conditions: recombinant CYP2C19, luciferin-H EGE luminescence; series mostly up to 11.4 µM
Chain of Cytochrome P450 2C19 (Homo sapiens) (P33261 whole entry, looked up): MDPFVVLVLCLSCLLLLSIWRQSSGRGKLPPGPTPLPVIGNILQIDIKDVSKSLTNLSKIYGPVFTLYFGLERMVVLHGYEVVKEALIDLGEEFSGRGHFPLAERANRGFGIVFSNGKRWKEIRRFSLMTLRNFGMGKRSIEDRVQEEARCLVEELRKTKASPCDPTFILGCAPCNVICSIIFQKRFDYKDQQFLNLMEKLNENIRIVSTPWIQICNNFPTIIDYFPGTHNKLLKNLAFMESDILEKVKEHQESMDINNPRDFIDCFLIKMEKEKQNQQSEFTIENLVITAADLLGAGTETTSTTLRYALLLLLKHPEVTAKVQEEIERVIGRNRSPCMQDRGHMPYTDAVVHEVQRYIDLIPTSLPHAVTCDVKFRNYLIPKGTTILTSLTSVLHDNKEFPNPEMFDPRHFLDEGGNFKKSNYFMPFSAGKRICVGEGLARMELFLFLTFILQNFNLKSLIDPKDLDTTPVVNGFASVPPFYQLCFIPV
Outline: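 Luminescent read-out of luciferin formed from Luciferin-H EGE (10uM, equal to KM). Enzyme 5nM in 50mM KPO4; compound added, 10 min at 37C, then NADPH regenerating system for 60 min at 37C. Full inhibition defined by 57uM ketoconazole.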

[10] = qHTS Assay for Identification of Small Molecule Agonists for Hypoxia Response Element Signaling Pathway (AID 914; active = well fitted activation curve with a large enough effect in the signal ratio, with a control signal flat, not every such curve was filed as active; the % refers to the signal ratio; note: % of control where 0% means no effect); conditions: ME-180 (cervical carcinoma) HRE-bla reporter, beta-lactamase ratio, CoCl2, 17 h; activation: hits give high values
Outline: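 Reporter activity (beta-lactamase, CCF4 460nm/530nm ratio) in HRE-bla ME-180 cells is recorded after 17 h compound exposure with EC50 CoCl2 at 37 degrees Celsius. AC50 values come from titration data.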

[11] = biological target: Cytochrome P450 2D6 (Homo sapiens) (UniProt P10635); experiment: qHTS Assay for Inhibitors and Substrates of Cytochrome P450 2D6 (AID 891; active = well fitted curve in the direction sought with a large enough effect; an effect the other way counts as inactive or inconclusive; note: potency is the fitted concentration of half-maximal effect; nearly all actives have a fitted effect of over 60% in size); conditions: recombinant CYP2D6, luciferin-ME EGE luminescence; series mostly up to 11.4 µM
Chain of Cytochrome P450 2D6 (Homo sapiens) (P10635 whole entry, looked up): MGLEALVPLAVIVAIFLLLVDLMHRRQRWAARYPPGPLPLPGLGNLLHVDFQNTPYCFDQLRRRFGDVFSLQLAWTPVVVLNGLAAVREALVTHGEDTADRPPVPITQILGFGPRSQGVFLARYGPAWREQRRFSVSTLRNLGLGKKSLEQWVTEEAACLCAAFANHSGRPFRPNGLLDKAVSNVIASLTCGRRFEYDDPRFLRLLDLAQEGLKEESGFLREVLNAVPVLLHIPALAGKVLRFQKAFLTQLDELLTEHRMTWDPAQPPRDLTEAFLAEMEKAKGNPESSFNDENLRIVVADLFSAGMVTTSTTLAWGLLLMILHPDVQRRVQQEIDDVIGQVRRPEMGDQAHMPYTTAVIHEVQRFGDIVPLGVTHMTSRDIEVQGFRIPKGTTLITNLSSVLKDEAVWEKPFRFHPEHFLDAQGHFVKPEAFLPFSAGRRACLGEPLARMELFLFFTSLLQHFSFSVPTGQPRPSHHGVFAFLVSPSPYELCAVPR
Outline: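 Human CYP2D6 (5 nM) with 30 uM Luciferin-ME EGE (at Km) in 100 mM KPO4, compound preincubated 10 min, then NADPH regeneration system for 60 min at room temperature. Luciferin read by luminescence; normalized to 1.43 uM quinidine.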

[12] = biological target: Cytochrome P450 2C9 (Homo sapiens) (UniProt P11712); experiment: qHTS Assay for Inhibitors and Substrates of Cytochrome P450 2C9 (AID 883; active = well fitted curve in the direction sought with a large enough effect; an effect the other way counts as inactive or inconclusive; note: nearly all actives have a fitted effect of over 60% in size; note: potency is the fitted concentration of half-maximal effect); conditions: recombinant CYP2C9, luciferin-H luminescence, 60 min; series mostly up to 11.4 µM
Chain of Cytochrome P450 2C9 (Homo sapiens) (P11712 whole entry, looked up): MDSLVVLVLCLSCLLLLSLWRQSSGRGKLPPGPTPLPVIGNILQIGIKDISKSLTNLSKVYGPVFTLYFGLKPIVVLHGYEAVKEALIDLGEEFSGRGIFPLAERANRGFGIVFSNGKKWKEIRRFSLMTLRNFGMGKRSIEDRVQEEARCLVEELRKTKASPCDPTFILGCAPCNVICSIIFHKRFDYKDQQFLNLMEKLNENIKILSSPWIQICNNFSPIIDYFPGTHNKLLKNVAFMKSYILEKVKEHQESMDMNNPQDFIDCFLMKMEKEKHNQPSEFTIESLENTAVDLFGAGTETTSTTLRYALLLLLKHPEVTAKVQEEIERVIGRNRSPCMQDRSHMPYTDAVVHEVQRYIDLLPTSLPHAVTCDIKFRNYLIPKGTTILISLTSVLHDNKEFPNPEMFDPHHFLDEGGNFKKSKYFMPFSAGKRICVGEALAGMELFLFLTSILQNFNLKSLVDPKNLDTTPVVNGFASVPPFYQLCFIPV
Outline: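 10nM CYP2C9 + 100uM Luciferin-H (=KM), 25mM KPO4; cpd 10 min 37C; NADPH regen, 60 min 37C; stop/detect with P450 Glo-Buffer 20 min; luminescence. Norm. to 57uM sulphaphenazole as full inhibition.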

[13] = biological target: Cytochrome P450 3A4 (Homo sapiens) (UniProt P08684); experiment: qHTS Assay for Inhibitors and Substrates of Cytochrome P450 3A4 (AID 884; active = well fitted curve in the direction sought with a large enough effect; an effect the other way counts as inactive or inconclusive; note: potency is the fitted concentration of half-maximal effect; nearly all actives have a fitted effect of over 50% in size); conditions: recombinant CYP3A4, Luciferin-PPXE luminescence; series mostly up to 57.1 µM
Chain of Cytochrome P450 3A4 (Homo sapiens) (P08684 whole entry, looked up): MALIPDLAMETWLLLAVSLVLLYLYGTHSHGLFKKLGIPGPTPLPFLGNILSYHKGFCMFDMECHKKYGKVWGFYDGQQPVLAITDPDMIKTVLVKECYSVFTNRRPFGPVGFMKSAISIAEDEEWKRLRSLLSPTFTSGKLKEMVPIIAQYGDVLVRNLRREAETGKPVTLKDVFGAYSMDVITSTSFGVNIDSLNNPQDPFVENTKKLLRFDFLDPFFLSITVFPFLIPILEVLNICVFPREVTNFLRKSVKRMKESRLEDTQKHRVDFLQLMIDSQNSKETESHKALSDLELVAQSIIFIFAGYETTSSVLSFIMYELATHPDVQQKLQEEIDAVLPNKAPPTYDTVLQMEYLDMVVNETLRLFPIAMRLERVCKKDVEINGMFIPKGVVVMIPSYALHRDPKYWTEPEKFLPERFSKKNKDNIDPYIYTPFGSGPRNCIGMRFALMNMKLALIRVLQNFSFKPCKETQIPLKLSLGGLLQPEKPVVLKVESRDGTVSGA
Outline: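 20 nM human CYP3A4 with 25 uM Luciferin-PPXE (at KM) in 200 mM KPO4, preincubated 10 min with compound; NADPH regeneration started a 60 min RT reaction. Luciferin detected by luminescence, normalized to 57 uM ketoconazole as full inhibition.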

[14] = biological target: Cytochrome P450 3A4 (Homo sapiens) (UniProt P08684); experiment: qHTS Assay for Activators of Cytochrome P450 3A4 (AID 885; active = well fitted curve in the direction sought with a large enough effect; an effect the other way counts as inactive or inconclusive; note: nearly all actives have a fitted effect of over 65% in size); conditions: recombinant CYP3A4, Luciferin-PPXE luminescence, 60 min; series mostly up to 11.4 µM
Outline: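 20nM CYP3A4 + 25uM Luciferin-PPXE (=KM), 200mM KPO4; cpd 10 min RT; NADPH regen, 60 min RT; stop w/ detection buffer, 20 min; luminescence. Normalized to 57 uM ketoconazole.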

c1ccc(-c2nnn(CCN3CCCCC3)n2)cc1
inactive: Potency [1] > 11.4 µM | activity change, negative = inhibition [2] 10.5% | activity change, negative = inhibition [3] -5.15% | activity, negative = inhibition [4] 1.18% | Potency [5] > 46 µM | Potency [6] > 9.22 µM | Potency [7] | Potency [8] | activation [10] -4.81%
active: Potency [9] 1.26 µM

CCCn1cnc2c(SCC(=O)O)nc(N)nc21
inactive: Potency [1] > 11.4 µM | activity change, negative = inhibition [2] 0.287% | activity change, negative = inhibition [3] -8.4% | activity, negative = inhibition [4] -4.97% | Potency [5] > 46 µM | Potency [6] > 9.22 µM | Potency [7] | Potency [8] | Potency [9]

CC(C)(C)c1ccc(O)c(CN(Cc2cc(C(C)(C)C)ccc2O)C2CCCCC2)c1
active: Potency [9] 1.58 µM
inactive: Potency [1] > 11.4 µM | activity change, negative = inhibition [2] 5.42% | activity change, negative = inhibition [3] -3.2% | activity, negative = inhibition [4] 6.32% | Potency [5] > 46 µM | Potency [6] > 9.22 µM | Potency [7] | Potency [8]

CN[C@@H]1NC(=O)c2ccccc2N1Cc1ccc(F)cc1
inactive: Potency [1] > 11.4 µM | activity change, negative = inhibition [2] 4.91% | activity change, negative = inhibition [3] 7.06% | activity, negative = inhibition [4] 4.09% | Potency [5] > 46 µM | Potency [6] > 9.22 µM | Potency [7] | Potency [8] | activation [10] -6.12%

Nc1ccc(-c2ccc(Nc3cc(S(=O)(=O)O)c(N)c4c3C(=O)c3ccccc3C4=O)cc2)c(S(=O)(=O)O)c1
inactive: Potency [1] > 11.4 µM | activity change, negative = inhibition [2] 3.81% | activity change, negative = inhibition [3] -2.33% | activity, negative = inhibition [4] -2.95% | Potency [5] > 46 µM | Potency [6] > 9.22 µM | Potency [7] | Potency [8] | activation [10] -7.34%

c1ccc2nc(CC[C@@H]3CCCCN3)ccc2c1
inactive: Potency [1] > 11.4 µM | activity change, negative = inhibition [2] 7.07% | activity change, negative = inhibition [3] -3.97% | activity, negative = inhibition [4] -5.39% | Potency [5] > 46 µM | Potency [6] > 9.22 µM | Potency [7] | Potency [8] | activation [10] -14.2%

NC[C@@H](O)CSCc1ccc(Cl)cc1
active: Potency [11] 3.16 µM
inactive: Potency [1] > 11.4 µM | activity change, negative = inhibition [2] -2.84% | activity change, negative = inhibition [3] 21.3% | activity, negative = inhibition [4] 0.417% | Potency [5] > 46 µM | Potency [6] > 9.22 µM | Potency [7] | Potency [8]

Clc1ccc(CSC2=NCCN2)cc1Cl
active: Potency [11] 3.16 µM
inactive: Potency [1] > 11.4 µM | activity change, negative = inhibition [2] -9.06% | activity change, negative = inhibition [3] -19.4% | activity, negative = inhibition [4] -8% | Potency [5] > 46 µM | Potency [6] > 9.22 µM | Potency [7] | Potency [8]

NCCC1([N+](=O)[O-])CCNCC1
inactive: Potency [1] > 11.4 µM | activity change, negative = inhibition [2] 2% | activity change, negative = inhibition [3] 12.9% | activity, negative = inhibition [4] -18.7% | Potency [5] > 46 µM | Potency [6] > 9.22 µM | Potency [7] | Potency [8] | activation [10] 13.3%

Cc1ccc(N=Nc2c(O)ccc3cc(S(=O)(=O)O)ccc23)cc1
inactive: Potency [1] > 11.4 µM | activity change, negative = inhibition [2] -18.1% | activity change, negative = inhibition [3] -0.401% | activity, negative = inhibition [4] -4.61% | Potency [5] > 46 µM | Potency [6] > 9.22 µM | Potency [8]

CO[C@@H]1/C=C\O[C@]2(C)Oc3c(C)c(O)c4c(O)c(c(CN5CCN(C)CC5)c(O)c4c3C2=O)NC(=O)/C(C)=C\C=C[C@@H](C)[C@@H](O)[C@H](C)[C@@H](O)[C@H](C)[C@H](OC(C)=O)[C@@H]1C
inactive: Potency [1] > 11.4 µM | activity change, negative = inhibition [2] -8.05% | activity change, negative = inhibition [3] 7.34% | activity, negative = inhibition [4] -6.61% | Potency [5] > 46 µM | Potency [7] | Potency [8]

NS(=O)(=O)c1ccc(NC(=O)Nc2cccc3ccccc23)cc1
inactive: Potency [1] > 11.4 µM | activity change, negative = inhibition [2] -4.66% | activity change, negative = inhibition [3] 12.6% | activity, negative = inhibition [4] -9.73% | Potency [5] > 46 µM | Potency [7] | Potency [8]

Clc1ccc(CN2CCCN(Cc3ccc(Cl)cc3)C2c2cc3ccccc3c3ccccc23)cc1
active: Potency [11] 0.199 µM | Potency [9] 0.794 µM
inactive: Potency [1] > 11.4 µM | activity change, negative = inhibition [2] 6.24% | activity change, negative = inhibition [3] -10.5% | activity, negative = inhibition [4] 2.22% | Potency [5] > 46 µM | Potency [7] | Potency [12]

O=C1c2ccccc2C(=O)c2c(Nc3cc4c5c(ccc6c7ccc8c9c(cc(Nc%10cccc%11c%10C(=O)c%10ccccc%10C%11=O)c(c3c56)c97)-c3ccccc3C8=O)C(=O)c3ccccc3-4)cccc21
inactive: Potency [1] > 11.4 µM | activity change, negative = inhibition [2] 11.6% | activity change, negative = inhibition [3] 22.7% | activity, negative = inhibition [4] 11.5% | Potency [5] > 46 µM | Potency [6] > 9.22 µM | Potency [8]

Cc1ccc(S(=O)(=O)N[C@H](CN)C(=O)O)cc1
inactive: Potency [1] > 11.4 µM | activity change, negative = inhibition [2] 10.5% | activity change, negative = inhibition [3] 3.21% | activity, negative = inhibition [4] 8.31% | Potency [5] > 46 µM | Potency [6] > 9.22 µM | Potency [8] | Potency [9]

COc1ccc([C@@H](C)c2cc3c(cc2O)OCO3)cc1
inactive: Potency [1] > 11.4 µM | activity change, negative = inhibition [2] -11.5% | activity change, negative = inhibition [3] -3.98% | activity, negative = inhibition [4] 4.36% | Potency [5] > 46 µM | Potency [6] > 9.22 µM | Potency [8] | Potency [14]
active: Potency [12] 1.58 µM | Potency [13] 2.51 µM
